Pf growth 96h – P. falciparum growth inhibition at 96 hours; P. falciparum luciferase reporter growth, 96 h; 320,000 tested, 6.9% active; Potency, µM (titrated, usually from 28.7 µM), actives largely listed as inhibitors
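Two-generation exposure (96 h) targets delayed-death phenotype. Reporter parasites carrying integrated firefly luciferase, in red cells at 2% hematocrit and 0.05% parasitemia final, kept at 37 C, 5% CO2; luminescence loss indicates inhibition.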
SARS PLpro yeast – SARS-CoV PLP inhibition in yeast. 330,000 tested, 0.19% active. S. cerevisiae expressing SARS-CoV PLpro, growth rescue. AID 485353. Potency, µM (doses to about 32.9 µM), most hits filed as activators; calls by dose curve; further: nearly all actives have a fitted effect of over 55% in size
Cycloheximide cs – counter-screen hit for Shiga toxin inhibitors, cycloheximide | cell reporter, cycloheximide protein synthesis inhibition counterscreen | max response, % | 300,000 tested, 12% active | AID 2314; in the data active means max response mostly above about 13%, no sharp cut-off; inactive means mostly below about 14%; further: read at 38.3 µM for the half of the compounds with a filed dose
AMA1 RON2 block – disrupts binding of P. falciparum AMA1 to RON2; AlphaScreen AMA1-biotinylated RON2 peptide binding; Potency, µM (titrated, usually from 58.2 µM), most hits filed as inhibitors; 360,000 tested, 0.2% active; further: nearly all actives have a fitted effect of over 45% in size
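AMA1 (3D7) with his tag at 25 nM final met compounds first, then biotinylated RON2 peptide at 25 nM; detection used donor plus acceptor beads, 10 µg/mL apiece, read by AlphaScreen after 30 min at room temperature.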
Pf growth 48h – inhibits P. falciparum growth in the first generation, 48 h; AID 504832; Potency, µM (titrated, usually from 28.7 µM), hits mostly inhibitors; 310,000 tested, 5.9% active; P. falciparum luciferase growth in erythrocytes, 48 h
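Luciferase-expressing P. falciparum in infected erythrocytes (2% hematocrit, 0.1% parasitemia final) in RPMI 1640/0.5% Albumax were exposed to compound for 48 hours at 37 C, 5% CO2; growth read as luminescence.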
Shiga inhibitor – Shiga toxin inhibition | Vero cells, Shiga toxin protein synthesis inhibition reporter | inhibition, % at 38.7 µM | 290,000 tested, 9.2% active; in the data active means inhibition mostly above about 28%, no sharp cut-off; inactive means mostly below about 43%
Hits are given with their value; . = inactive; ? = inconclusive; / = no result given; [ ] = dose if it differs, or a comment. Most compounds without a hit are left out; they make up all but 19% or so of the library. Unless noted, the call rests on the fitted dose curve; in most records, active means well fitted curve in the direction sought with a large enough effect; inconclusive means small, poorly fitted or top-dose-only effect, or another doubt; inactive means no such curve, though single readings can be large; an effect the other way counts as inactive or inconclusive.

SMILES	Pf growth 96h	SARS PLpro yeast	Cycloheximide cs	AMA1 RON2 block	Pf growth 48h	Shiga inhibitor
Cc1ccc(SCc2ccc(C(=O)Nc3cccc([N+](=O)[O-])c3)cc2)cc1	.	.	.	.	.	.
CC(C)(C)NC(=S)N1CCC(C(=O)c2ccc(F)cc2)CC1	?	.	.	.	?	.
C=C1CC2C3C=C(C)C4=CC(=O)CCC4(C)C3CCC2(C)[C@@]1(OC(C)=O)C(C)=O (some centres not stated)	11µM	/	/	/	?	/
CCOC(=O)C(CC)n1cnc2c(nnn2-c2cccc(OC)c2)c1=O (configuration not stated)	.	.	17	.	.	.
Cc1cc(C)c2nc(N3CCCC(C(=O)NCCN4CCOCC4)C3)sc2c1 (configuration not stated)	.	.	36	.	.	46
CC1Cc2ccccc2N1C(=O)CCS(=O)(=O)c1ccc2c(c1)NC(=O)CS2 (configuration not stated)	.	.	.	.	.	.
Cc1ccnc(NC(=O)c2ccc(Cl)cc2Cl)n1	.	.	.	/	.	.
O=P(O)(c1ccccc1)c1ccccc1O	11.7µM	.	.	.	.	.
C=CCn1cc(C=C2C(=O)NC(=O)NC2=O)c2ccccc21	.	.	.	.	/	.
CCOC(=O)C1C(c2ccc(O)c(O)c2)NC(=S)NC1(O)C(F)(F)F (configuration not stated)	12µM	.	.	.	.	.
CC1COC2=C1C(=O)C(=O)c1c2ccc2c1CCCC2(C)C (configuration not stated)	/	/	.	/	/	52.6
CC(=O)c1c(C)[nH]c(C(=O)OCC(=O)c2ccc(C)s2)c1C	.	.	/	.	.	/
Cn1c(=O)n(CCOc2ccc([N+](=O)[O-])cc2)c2ccccc21	.	.	26.2	.	.	67.5
CCOc1ccc(NS(=O)(=O)c2cc(C(=O)N(CC)CC(=O)NCc3cccs3)ccc2C)cc1	?	.	/	.	.	/
O=C(COC(=O)c1ccccc1O)Nc1ccc(OC(F)F)cc1	9.3µM	.	22	.	.	56
COc1ccc(/C(N)=N/OC(=O)Cc2cccs2)cc1OC	.	.	27.4	.	.	32.6
Cc1ccccc1-c1ccccc1CN1[C@@H](C(C)C)COCCS1(=O)=O	/	.	/	.	/	/
CN1C(=O)/C(=C/c2ccccc2Cl)Sc2ccc(C(=O)N3CCCC3)cc21	.	.	22	.	?	.
CC(=O)Nc1ccc(NC(=O)c2ccccc2CCc2ccccc2)cc1	.	.	.	.	.	.
COc1ccccc1NC(=O)CSc1nnnn1-c1ccc(F)cc1	?	.	.	.	.	.
Cc1cccc(N/C(N)=N/c2nc(C)cc(C)n2)c1	.	.	.	.	.	.
COc1ccc(Cl)cc1NC(=O)c1cnc2sccn2c1=O	.	.	.	.	.	.
COc1ccc(CC(=O)O/N=C(\N)c2ccc(OC)cc2)cc1	.	.	63.7	.	.	70.7
CCC(C)c1ccccc1NC(=O)C(C)OC(=O)CN1C(=O)NC(C)(C)C1=O (configuration not stated)	.	.	/	.	.	/
COc1ccc(CC(=O)N(Cc2ccccc2)c2ccc(C)cc2)cc1S(=O)(=O)N1CCOCC1	13µM	.	/	.	?	/
SMILES	Pf growth 96h	SARS PLpro yeast	Cycloheximide cs	AMA1 RON2 block	Pf growth 48h	Shiga inhibitor
Cc1ccc(/C(N)=N/OC(=O)c2cccc(F)c2)cc1	.	.	37.5	.	.	115.0
CCOC(=O)n1c(=O)oc2cc(S(=O)(=O)N3CCCCC3)ccc21	0.0029µM	.	.	.	?	.
C=CCNC(=O)c1sccc1Oc1ccc(F)cc1[N+](=O)[O-]	?	.	.	.	.	.
CCC(=O)Nc1ccc(Cl)c(NC(=S)NC(=O)COc2ccccc2)c1	.	.	.	.	.	.
Cc1ccc(NC(=O)c2ccc(CSc3ccccn3)cc2)cc1	.	.	30.5	.	.	81.9
Cc1nn(-c2ccccc2)cc1/C=N/O	.	.	.	.	/	.
Cc1ccc(S(=O)(=O)N2Cc3ccccc3CC2C(=O)NC(C)(C)C)cc1 (configuration not stated)	12µM	.	.	.	.	.
Cc1cc(C)c(N(CC(=O)NC(C)(C)C)C(=O)CNC(=O)c2cccs2)c(C)c1	.	.	.	.	?	.
CCC(=O)Nc1cccc(NC(=S)NC(=O)c2ccccc2C)c1	.	.	48	.	?	72
O=C(COC(=O)C1CC1)Nc1ccc(N=Nc2ccccc2)cc1	.	.	66	.	.	79
O=[N+]([O-])c1cc(Cl)cc(/C=N/NC(=S)Nc2ccc(S(=O)(=O)N3CCOCC3)cc2)c1O	?	.	.	10µM	0.47µM	.
O=C(NCc1ccc2c(c1)OCO2)c1cc(Cl)ccc1Cl	.	.	13	.	.	/
O=C(COc1ccccc1C(=O)c1cnn(-c2ccccc2)c1)Nc1ccc2ccccc2c1	.	.	57	.	.	.
CCCN1CCC(NC(=S)Nc2ccc(C(=O)OCC)cc2)CC1	.	.	.	.	11.7µM	.
Nc1nc(CSc2ccccc2)nc(N2CCCCC2)n1	.	.	50.9	.	.	138.3
O=c1[nH]c2ccccc2cc1CN(CC1CCCO1)S(=O)(=O)c1ccc(Cl)cc1 (configuration not stated)	.	.	.	.	.	.
COc1ccc(-c2nc(-c3cccs3)no2)cc1	.	.	.	.	.	.
Cc1ccc(N2CCN(S(=O)(=O)c3ccc4c(c3)oc(=O)n4C)CC2C)cc1 (configuration not stated)	?	.	.	.	?	.
Clc1ccc(-c2nnc3cccc(Cl)n23)c(Cl)c1	?	.	.	.	.	.
Cc1ccc(N(Cc2ccccc2)C(=O)Cc2ccc(S(=O)(=O)N3CCOCC3)s2)cc1	?	.	/	.	13µM	/
COc1ccccc1C(=O)Nc1cccc2cccnc12	.	.	39	.	.	.
CC(=O)O[C@]1(C(C)=O)CC[C@H]2[C@@H]3C=C(C)C4=CC(=O)CC[C@@H]4[C@H]3CC[C@@]21C	?	/	/	.	13µM	/
Cc1ccc(OC(=O)C23CC4CC(CC(C4)C2)C3)c(C)n1	.	.	.	.	.	.
Cc1ccccc1NC(=O)c1ccc(CSc2ncccn2)cc1	?	.	.	.	.	.
O=C(Cn1cnc2ccccc2c1=O)Nc1nnc(SCc2ccccc2)s1	.	.	.	.	.	.
CCOc1cc(N2CCOCC2)c(OCC)cc1NC(=O)COC(=O)CCOc1cc(C)ccc1C	.	.	/	.	.	/
Cc1cc(C)c(C#N)c(SCc2ccccc2C)n1	?	.	.	.[2.32 µM]	.	.
COc1cc(NC(=O)C2C3C=CC(C3)C2C(=O)O)c(OC)cc1Cl (configuration not stated)	.	.	.	.	.	.
CCN1C/C(=C/c2sccc2C)c2nc3ccccc3c(C(=O)O)c2C1	.	.	.	.	.	.

Screening results as filed in PubChem.
